The panel holds about 83,000 compounds, 20% with a hit somewhere; the sample as a whole holds those more often.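 96-well plates, one dose, 48 hours. Percent growth reported; active if below 10.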 Values without a mark were called inactive. Activity calls are given as the source filed them.
What follows are molecules tested on OVCAR-8 ovarian (assay: NCI-60 one-dose screen, 48 h (100 = growth as untreated, 0 = no growth, -100 = all killed)). Conditions: 10 µM unless noted.
Protocol: Growth inhibition of the OVCAR-8 human tumor cell line is measured as a screen for anti-cancer activity. Cells are grown in 96 well plates and exposed to the test compound for 48 hours. Compounds are tested at a single concentration, which is 10^-5 M for most compounds. The reported endpoint is percent growth (GI% or GIPRCNT), where numbers from 0 - 100% represent growth inhibition, and numbers from -100% - 0 represent cell death. For example, a value of 40 represents 60% growth inhibition. A value of 0 means no net growth occurred over the course of the experiment. A value of -40 indicates 40% of cells at the beginning of the experiment died by the end of the experiment. A value of -100 means all cells are dead at the end of the experiment.
NCI-60 Human Tumor Cell Lines Screen was performed using the standard one-dose NCI protocol, which is described in more detail at https://dtp.cancer.gov/discovery_development/nci-60/default.htm.
Compounds with GIPRCNT values below 10 were considered active. Activity score was based on GIPRCNT using the following formula: […]
Score is 0 for GIPRCNT values of 100 or above, 50 for GIPRCNT values of 0, and 100 for GIPRCNT values of -100.

SMILES	growth
Fc1cc(-c2cnc3nonc3n2)c(Cl)cc1Cl	97.3%
CN(C)CCNC(=O)n1cc(-c2ccncc2)c(-c2cc(O)cc(Cl)c2)n1	86.9%
CC(NC(=O)c1ccccc1)C(=O)Nc1ccccc1 (stereo not given)	103%
COc1ccc(-c2cc(-c3cn(-c4cccc(Cl)c4)nc3-c3ccc(OC)cc3)[nH]c(=S)n2)cc1	84%
CC(C)CC1NC(=O)C(CC(C)C)N(CO)C1=O (stereo not given)	107%
COc1ccc2nc(C)cc(Sc3nc4ccccc4s3)c2c1	36.5%
COc1ccc2c(c1)N(Cc1ccc(Cl)cc1)CCC2N1CCCC1=O (stereo not given)	50%
COc1cc(C2CC(c3ccc(C)cc3)=NN2C=O)ccc1Oc1nc2c(c(=O)n(C)c(=O)n2C)n1C (stereo not given)	92.4%
O=C(NO)c1ccc(CNc2cccc3nc(C4CC4)n(-c4ccccc4)c(=O)c23)cc1	-15.4% (active)
CC1CCN(CCCCCOc2ccc3oc4ccc(Cl)cc4c(=O)c3c2)CC1	59.7%
CCN1CCN(Cc2ccc(NC(=O)Nc3ccc(-n4ccc5c(NC(=O)c6ccccc6)nccc54)cc3)cc2C(F)(F)F)CC1	-28.5% (active)
C=C1C(=O)O[C@H]2[C@H]1CC/C(COC(=O)N[C@@H](Cc1c[nH]c3ccccc13)C(=O)OC)=C\CC[C@@]1(C)O[C@@H]21	37.1%
CCN1C(=O)C(C)C=C(C)C=C1C (stereo not given)	102%
C/C(=N\NC(=O)CSc1nc2ccccc2c(=O)n1CCc1ccc(S(N)(=O)=O)cc1)c1ccc(Br)cc1	34.6%
CCOC(=O)c1cc(C(=O)OCC)c(C)nc1C	104%
CCCCCCCCN=C(NCCCCCCCC)SCc1cccc2ccccc12	-92.5% (active)
O=C(Nc1ccc(Br)cc1)Nc1cccc(Br)c1	48.8%
CNC(=O)OC1C(O[C@H]2C[C@H]3[C@@H]4CC=C5C[C@@H](O)CC[C@]5(C)[C@H]4CC[C@]3(C)[C@H]2[C@H](C)C(=O)CCC(C)C)OCC(O)C1OC1OCC(O)C(O)C1OC(=O)c1ccc(OC)cc1 (stereo not given in full)	35.5%
CN(C)CC(=O)c1ccc2cc(Br)c3ccccc3c2c1	57.9%
COc1cc(C2CC(c3ccc(Cl)cc3)=NN2C(C)=O)ccc1Oc1nc2c(c(=O)n(C)c(=O)n2C)n1C (stereo not given)	92.2%

SMILES	growth
c1cc2c(cc1-c1cnc3nonc3n1)OCO2	92.4%
CC(=O)Nc1ccc(/C=N/N2CCCCCC2)cc1	101%
CCOC(=O)Nc1ccc2nc(Sc3ccc(Cl)cc3)sc2c1	44.6%
CS(=O)(=O)c1ccc(C(=O)N/N=C/c2ccccc2Cl)cc1	97.1%
CN(C)c1ccc(C2(Cl)c3ccccc3N(C)c3ccccc32)cc1	7.94% (active)
COc1cc(/C=C2\CN(C(=O)OC(C)(C)C)C/C(=C\c3ccc(O)c(OC)c3)C2=O)ccc1O	89.6%
Nc1nc(N)c2cc(NCc3ccc(Cl)c(Cl)c3)ccc2n1	-78.8% (active)
NC(N)=N/N=C/c1ccc(Cl)cc1	88.3%
CCNCCCn1c2c(c3ccc(Cl)cc3c1=O)C(=O)c1cc(OC)cnc1-2	-30.7% (active)
COc1cc(OC)cc(-c2ccc(-c3ccc(C(=N)N)s3)s2)c1	-58.8% (active)
N/C(=N\OC(=O)c1ccccc1)C(C(=O)NOC(=O)c1ccccc1)C1CCCCC1 (stereo not given)	65.8%
COc1ccc(NC(=O)c2sc3c(=O)[nH]c(C(F)(F)F)nc3c2C)cc1	100%
CCN(CC)CCNC(=O)n1cc(-c2ccncc2)c(-c2cc(Cl)cc(OC)c2)n1	27.7%
Cc1[nH]c2ccccc2c1C1=CC(=O)C=CC1=O	89.3%
NC(=O)N/N=C\c1ccc([N+](=O)[O-])o1	97.6%
O=C(NCCN1CCCC1)n1cc(-c2ccncc2)c(-c2cc(O)cc(Cl)c2)n1	77.8%
COc1ccc(Nc2nc(N)nc3c(=O)[nH]ccc23)cc1	107%
COc1cc(C2CC(c3ccc(Cl)cc3)=NN2C(C)=O)ccc1Oc1ccnc2cc(Cl)ccc12 (stereo not given)	26.8%
CCC1N=C(N)N=C(N)N1c1ccc(Cl)cc1 (stereo not given)	74.4%
O=C(Nc1ccccc1)c1cc2ccccc2s1	96.9%
